Measurements reported in PubChem BioAssay AID1239 (SRMLSC, 2008).
The whole screen tested about 190,000 compounds, of which about 3,100 (1.6%) were called active. For the sample, actives were picked, then their nearest neighbours and some compounds at random. A number with no mark means an inactive call. Cut-off read from the data, not from the text of the source: active = fold change above about 3.3; inconclusive = no clear call, values can overlap the other calls; inactive = below that.

Test: NF-kB upregulation, human neuronal cells – cell-based, HTS, primary screen (AID 1239)
Settings: NF-kB reporter expression, at 12.5 µM, hits give high values

| Structure (SMILES) | fold change |
| --- | --- |
| COc1cc(/C=N/NC(=O)c2cc(C)n(-c3ccc(F)cc3)c2C)cc(OC)c1O | 1.02 |
| CC(C)c1ccc(NC(=O)NC2CCCCC2)cc1 | 5.47 (active) |
| CSCCC(Nc1nc2ccccc2s1)C(=O)O (configuration not stated) | 1.16 |
| CC(=O)c1ccccc1NC(=O)CC1(CC(=O)O)CCCCC1 | 1.2 |
| NC(=O)c1ccc(N2CCOCC2)nc1 | 0.96 |
| OCC1(Cc2ccccc2C(F)(F)F)CCN(Cc2cccc3cnccc23)CC1 | 0.85 |
| O=C(O)CSCc1nc2ccccc2s1 | 0.98 |
| O=C(Nc1cccc(-c2nnc(-c3ccccc3)o2)c1)C1CCCO1 (configuration not stated) | 0.88 |
| S=c1[nH]nc(/C=C/c2ccccc2)o1 | 1.12 |
| O=C(CSc1nnc2ccccn12)c1ccccc1 | 1.88 |
| Clc1ccc(-c2csc(-c3ccncc3)n2)cc1 | 1.8 |
| COc1ccc(-c2nnc3ccc(SCc4ccccc4)nn23)cc1 | 0.97 |
| CCOc1cc(NC(=S)NCc2ccco2)c(OCC)cc1NC(=O)c1ccco1 | 1.12 |
| CC1CCN(CC(=O)c2c[nH]c3ccccc23)CC1 | 0.78 |
| COc1ccc2nc(SCc3ccccc3)nc(C)c2c1 | 9.79 (active) |
| CN1CCC(OC(=O)COc2ccc(Cl)cc2Cl)CC1 | 1.16 |
| CCOC(=O)CSC1=N/C(=C/c2ccc(-n3cncn3)cc2)C(=O)N1C(C)=O | 4.34 (active) |
| Cc1ccc(S(=O)(=O)N(CC(=O)NN=C2CCN(C)CC2)c2ccc(F)cc2)cc1 | 0.83 |
| CC(C)N1CCC(NC(=O)Nc2ccccc2)CC1 | 1.04 |
| Cc1cc(Br)ccc1NC(=O)C1CCCO1 (configuration not stated) | 1.18 |
| CCn1c(=S)[nH]c2sc3c(c2c1=O)CCCCC3 | 1.2 |
| COc1ccc(NC(C)=O)cc1NC(=O)CN1CCN(c2ccccn2)CC1 | 1.04 |
| COc1cccc2sc(NNC(=O)c3nc4ccccc4s3)nc12 | 1.13 |

| Structure (SMILES) | fold change |
| --- | --- |
| COc1ccc(-c2csc(NC(=O)CCCc3cccs3)n2)cc1 | 0.87 |
| COc1ccc(O)c(C(=O)c2cnc3c(c2)c(-c2ccc(F)cc2)c(C#N)c(=O)n3C)c1 | 0.93 |
| CC1CCN(C(=S)c2cccc(O)c2)CC1 | 1.37 |
| O=C(Nc1ccn(Cc2ccc(F)cc2)n1)c1ccncc1 | 1.08 |
| COc1ccc(-c2nnc(SCC(=O)c3cccs3)o2)c(OC)c1 | 5.16 (active) |
| O=C(CSc1nc2ccc(Nc3nc(N4CCOCC4)nc(N4CCOCC4)n3)cc2s1)NCc1ccco1 | 1.02 |
| O=C(/C=C/c1ccc2c(c1)OCO2)NCc1cn2cc(Cl)ccc2n1 | 1.09 |
| NC(=O)COC(=O)/C=C/c1ccc2ccccc2n1 | 0.97 |
| CN(c1nc2ccccc2n2c(-c3ccco3)nnc12)S(=O)(=O)c1ccccc1 | 0.98 |
| COc1ccc(N(C)S(=O)(=O)c2cccc3nsnc23)cc1 | 1.25 |
| O=C(NCc1cccnc1)c1cccc(-c2cc3ccccc3oc2=O)c1 | 0.93 |
| Cc1ccc(-n2cc3ccc([N+](=O)[O-])cc3n2)cc1 | 9.31 (active) |
| Cn1nc(C(F)(F)F)c2cc(C(=O)N3CCOCC3)sc21 | 0.92 |
| O=C(Nc1nc(-c2ccc(-c3ccccc3)cc2)cs1)c1cnccn1 | 1.35 |
| Cc1ccc2c(=O)oc(N(C)C)nc2c1 | 0.93 |
| COc1ccc(OC)c(C(=O)CSc2nnc(-c3cccs3)o2)c1 | 1.11 |
| CN1CCN(NC(=O)c2ccc(S(=O)(=O)N3CCCCCC3)cc2)CC1 | 0.97 |
| CCCC(=O)Nc1ccc(C(=O)NCCCn2ccnc2)cc1 | 1.01 |
| COc1ccc2c3c(c(=O)oc2c1OCC(=O)C(C)(C)C)CCCC3 | 1.12 |
| O=C(Nc1cccc(S(=O)(=O)Nc2ccc(Cl)cc2)c1)c1ccc2c(c1)OCCO2 | 0.68 |
| Cc1ccc(-c2nn(-c3cccc(F)c3)cc2CNCCc2ccncc2)o1 | 0.82 |
| CC(=O)Nc1cccc(C(=O)Nc2nc(C)cs2)c1 | 1.22 |
| O=C(O)CCn1c(SCc2cc(=O)n3ccccc3n2)nc2ccsc2c1=O | 1.78 |

| Structure (SMILES) | fold change |
| --- | --- |
| CCOc1nc(-c2ccc(OC)cc2)ccc1-c1noc(-c2cc(OC)c(OC)c(OC)c2)n1 | 1.01 |
| Oc1ccc(-c2csc(Nc3cccnc3)n2)cc1 | 3.24 |
| O=C(Nc1ccccc1)Nc1nc2ccccc2s1 | 8.18 (active) |
| CCCOc1ccc2c3c(c(=O)oc2c1OCCC)CCC3 | 5.55 (active) |
| CC(C)(c1ccccc1)c1ccc(OCCN)cc1 | 1.16 |
| COc1ccc(NC(=O)c2ccc(OC)cc2)cc1 | 4.29 (active) |
| COc1cccc(/C(C)=N/Nc2ncc(Cl)cc2Cl)c1 | 1.88 |
| CSc1nc(N(C)NC(=O)c2cccc(C)c2)c2ccccc2n1 | 3.68 (active) |
| CCCCCCOc1ccc(OC(=O)c2cccnc2)cc1 | 5.55 (active) |
| CCOC(=O)N1CCN(C(=O)CSc2nc(C)nc3c2c(=O)n(C)c(=O)n3C)CC1 | 0.96 |
| CCc1ccc(-c2nn(-c3ccccc3)cc2CSC(=N)N)cc1 | 6.66 (active) |
| C=CCn1c(CCNC(=O)c2ccccc2F)nnc1SCC(=O)Nc1ccc(OC)cc1 | 1.12 |
| COc1cccc(-c2nc(S(=O)(=O)c3ccccc3)c(N3CCOCC3)o2)c1 | 1.11 |
| O=C(Nc1cccn(Cc2ccccc2Cl)c1=O)NC1CCCCC1 | 1.26 |
| Cn1nnnc1SCC(=O)Nc1nc2ccccc2s1 | 1.74 |
| Cc1ccnc(NC(=O)CCC(=O)N(CC(=O)NCc2ccccc2)Cc2ccco2)c1 | 0.85 |
| O=c1[nH]c2cccnc2n(CCNc2ncc(C(F)(F)F)cc2Cl)c1=O | 1.12 |
| Cc1cccc(-c2noc(-c3ccc(F)cc3)n2)c1 | 8.41 (active) |
| Cc1occc1C(=O)N1CCCc2ccccc21 | 1.12 |
| CC(=O)c1ccc(N=C2SCCCN2C(=O)C2CCCCC2)cc1 | 1.75 |
| C#CCSc1nnc(-c2sc3ccccc3c2Cl)o1 | 3.81 (active) |
